Experiment [1] concerns TRPC4 beta (transient receptor potential cation channel C4), mouse. Briefly: activators of mouse TRPC4 channel, confirmation, cell-based, Fluo4 calcium, HEK293 TRPC4beta/mu-opioid, duplicates, 10 µM (AID 2426;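 active means fluorescence ratio normalized to control raised more than 50% in primary screen plus both repeat runs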;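 on activation: percent rise of integrated ratio over buffer wells lacking compound which define 0%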). As to conditions: Fluo4 calcium fluorescence, at 10 µM; active compounds read high.
The test system of experiment [2] is transient receptor potential cation channel C4 beta (TRPC4), mouse. Briefly: activators of mouse TRPC4 channel, confirmation, cell-based, second round, Fluo4, HEK293 TRPC4beta/mu-opioid, 1 µM (AID 2461;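 active means primary screen active and over 50% activation in each of two duplicate runs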;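 on activation: 0% = wells without test compound as baseline of integrated fluorescence ratio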). As to conditions: Fluo4 calcium fluorescence, at 1 µM; active compounds read high.
Experiment [3] has as its system TRPC4 (transient receptor potential cation channel C4 beta), mouse. Briefly: positive allosteric modulators of mouse TRPC4, confirmation, cell-based, second round, Fluo-4, HEK293 TRPC4beta/mu-opioid, 1 µM (AID 2554;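 active means primary screen hit whose fluorescence ratio, in both repeats, exceeds the weak agonist control mean by 3 SD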). The settings on record: DAMGO EC20, Fluo-4 calcium flux, at 1 µM; active compounds read high. A general note: Calcium assays in cells follow changes in intracellular calcium, usually with a dye or a luminescent sensor.

The test system of experiment [4] is TRPC4 beta (transient receptor potential cation channel C4), mouse. Briefly: positive allosteric modulators of mouse TRPC4, confirmation, cell-based, Fluo-4, HEK293 TRPC4beta/mu-opioid (AID 2555;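 active means primary screen hit whose calcium fluorescence ratio, in both repeats, exceeds the weak agonist control mean by 3 SD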). The settings on record: DAMGO EC20, Fluo-4 calcium flux, at 10 µM; active compounds read high.
Experiment [5] has as its target Short transient receptor potential channel 4 (Mus musculus) (UniProt Q9QUQ5). Briefly: inhibitors of mouse TRPC4 channel, confirmation, cell-based, Fluo4, HEK293 TRPC4beta/mu-opioid (AID 2636;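 active means calcium signal cut by more than 3 SD below the full-agonist control yet still positive, in both repeats and the earlier primary screen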). The settings on record: DAMGO, Fluo4 calcium flux, at 10 µM; active compounds read high.
The target is the same in experiment [6]. Briefly: inhibitors of mouse TRPC4 channel, confirmation, cell-based, second round, Fluo4, HEK293 TRPC4beta/mu-opioid, 1 µM (AID 2637;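 active means calcium signal ratio cut to more than 3 SD under the fully stimulated control mean yet still positive, in both repeats and the primary screen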;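 on inhibition: percent of integrated ratio relative to wells lacking test compound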). As to conditions: Fluo4 calcium flux, DAMGO, at 1 µM; active compounds read high.
For experiment [7] the target is unchanged. Nature of the experiment: TRPC4 positive allosteric modulators, dose response, cell-based, HEK293 TRPC4/mu-opioid, Fluo-4 calcium, EC20 DAMGO (AID 434941;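 active means earlier screen potentiator hit that boosts the TRPC4 ion channel at some dose, with a dose response; inactive means no potentiation, no dose response, or not a prior hit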;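 further: calcium entry triggered by an EC20 dose of DAMGO at the co-expressed mu-opioid receptor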).
The target in experiment [8] is Short transient receptor potential channel 6 (Mus musculus) (UniProt Q61143). Briefly: inhibition of mouse TRPC6 channel, confirmation, selectivity assay for TRPC4 inhibitor project, cell-based, HEK293, membrane potential dye, duplicate (AID 434948;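 active means active in primary screen and both duplicates, each dropping signal beyond three positive-control SD with fluorescence still positive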). As to conditions: HEK293 TRPC6, membrane potential dye fluorescence, at 10 µM, stimulated with maximal-effect acetylcholine; active compounds read high.
Sequence of Short transient receptor potential channel 6 (Mus musculus) (Q61143 whole entry, looked up): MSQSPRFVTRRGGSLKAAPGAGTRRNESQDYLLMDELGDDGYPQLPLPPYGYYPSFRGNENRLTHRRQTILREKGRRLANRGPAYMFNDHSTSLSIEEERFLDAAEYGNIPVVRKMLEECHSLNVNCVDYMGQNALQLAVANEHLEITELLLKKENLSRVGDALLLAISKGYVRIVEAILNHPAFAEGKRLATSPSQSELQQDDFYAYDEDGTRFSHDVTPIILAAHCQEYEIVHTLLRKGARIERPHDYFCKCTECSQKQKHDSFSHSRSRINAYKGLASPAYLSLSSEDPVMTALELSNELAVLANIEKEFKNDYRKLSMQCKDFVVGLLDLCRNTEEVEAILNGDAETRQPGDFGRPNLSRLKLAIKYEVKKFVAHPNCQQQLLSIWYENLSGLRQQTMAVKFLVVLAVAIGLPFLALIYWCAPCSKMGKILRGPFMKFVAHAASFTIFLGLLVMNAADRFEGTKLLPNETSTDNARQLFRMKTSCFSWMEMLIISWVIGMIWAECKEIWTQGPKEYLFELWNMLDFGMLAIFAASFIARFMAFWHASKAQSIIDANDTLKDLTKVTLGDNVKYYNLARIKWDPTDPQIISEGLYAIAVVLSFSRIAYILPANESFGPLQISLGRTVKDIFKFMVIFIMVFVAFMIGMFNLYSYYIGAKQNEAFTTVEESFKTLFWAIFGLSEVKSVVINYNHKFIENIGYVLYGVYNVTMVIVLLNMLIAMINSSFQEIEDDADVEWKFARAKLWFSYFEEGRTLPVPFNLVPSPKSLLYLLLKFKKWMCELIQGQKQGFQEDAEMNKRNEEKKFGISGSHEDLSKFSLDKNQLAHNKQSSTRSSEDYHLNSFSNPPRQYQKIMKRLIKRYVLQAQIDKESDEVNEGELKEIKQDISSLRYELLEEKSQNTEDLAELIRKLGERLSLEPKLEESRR

Experiment [9] shares this target. Nature of the experiment: activation of mouse TRPC6 channel, confirmation, selectivity assay for TRPC4 activator project, cell-based, HEK293, membrane potential dye, duplicate (AID 434950).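 On activation: 0% = buffer only wells and 100% = acetylcholine maximal-effect wells.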 The settings on record: HEK293 TRPC6, membrane potential fluorescence, at 10 µM; active compounds read high.
The target is the same in experiment [10]. Briefly: TRPC6 potentiation by TRPC4 potentiator hits, confirmation, selectivity assay for TRPC4 potentiator project, HEK293 cells, membrane potential dye, duplicate (AID 434952;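 active means compound raising the membrane signal above positive-control mean plus 3 SD in both repeats, and a primary screen hit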). The settings on record: HEK293 TRPC6, membrane potential dye fluorescence, at 10 µM, maximal acetylcholine added after compound; active compounds read high.
The target in experiment [11] is Short transient receptor potential channel 4 (Mus musculus) (UniProt Q9QUQ5). Nature of the experiment: calcium flux activators in TRPC4/5HT1a cells, counter-screen for TRPC4 activator project, cell-based, second counter screen, HEK293 TRPC4/5HT1a, Fluo-4 (AID 434977;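 active means calcium signal rise above buffer-control mean plus 5 SD in both duplicates, and also a hit in the primary screen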;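 on activation: plate controls were assay buffer for no effect and maximal serotonin response for full effect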). The settings on record: Fluo-4 calcium flux, at 10 µM; active compounds read high.
Sequence of Short transient receptor potential channel 4 (Mus musculus) (Q9QUQ5 whole entry, looked up): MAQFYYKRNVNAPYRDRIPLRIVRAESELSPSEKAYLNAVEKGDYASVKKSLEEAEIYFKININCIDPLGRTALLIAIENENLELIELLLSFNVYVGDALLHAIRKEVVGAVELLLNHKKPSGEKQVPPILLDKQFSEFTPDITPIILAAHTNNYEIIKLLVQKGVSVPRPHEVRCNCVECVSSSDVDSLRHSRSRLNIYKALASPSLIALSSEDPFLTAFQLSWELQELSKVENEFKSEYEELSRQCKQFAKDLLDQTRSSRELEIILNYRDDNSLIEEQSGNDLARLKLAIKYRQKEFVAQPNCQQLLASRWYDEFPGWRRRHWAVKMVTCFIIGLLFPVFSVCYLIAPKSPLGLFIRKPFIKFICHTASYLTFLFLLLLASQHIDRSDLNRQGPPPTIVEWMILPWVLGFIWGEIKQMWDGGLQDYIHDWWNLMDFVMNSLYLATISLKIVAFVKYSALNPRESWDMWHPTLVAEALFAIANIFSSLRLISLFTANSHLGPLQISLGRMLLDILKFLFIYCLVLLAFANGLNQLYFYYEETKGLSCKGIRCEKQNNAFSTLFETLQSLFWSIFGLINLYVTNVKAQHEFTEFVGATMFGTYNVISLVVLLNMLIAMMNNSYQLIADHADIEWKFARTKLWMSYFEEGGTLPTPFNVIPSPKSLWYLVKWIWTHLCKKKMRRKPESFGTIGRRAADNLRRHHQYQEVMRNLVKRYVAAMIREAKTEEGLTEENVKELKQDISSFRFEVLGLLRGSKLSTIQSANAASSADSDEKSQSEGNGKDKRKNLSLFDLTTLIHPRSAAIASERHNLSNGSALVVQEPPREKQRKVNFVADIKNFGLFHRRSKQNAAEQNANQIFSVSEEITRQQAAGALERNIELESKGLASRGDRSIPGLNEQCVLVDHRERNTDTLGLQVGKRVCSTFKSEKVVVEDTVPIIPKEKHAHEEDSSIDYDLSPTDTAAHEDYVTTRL
Experiment [12] is described as follows: calcium flux inhibitors in TRPC4/5HT1a cells, confirmation, counter-screen for TRPC4 inhibitor project, cell-based, second counter screen, HEK293 TRPC4/5HT1a, Fluo-4 (AID 434978;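 active means primary screen active whose calcium signal fell more than 3 SD beyond the full-serotonin control mean in both duplicate plates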;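 on outcome: serotonin given first at submaximal then at maximal dose after compound preincubation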). The settings on record: Fluo-4 calcium flux, at 10 µM, serotonin added to trigger calcium flux; active compounds read high.
The test system of experiment [13] is TRPC4 (mouse), co-expressed with 5HT1a in HEK293. Briefly: calcium flux potentiators in TRPC4/5HT1a cells, confirmation, counter-screen for TRPC4 potentiator project, cell-based, second counter screen, HEK293 TRPC4/5HT1a, Fluo-4 (AID 434979;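 active means signal rise over 3 SD above mean of control wells given weak agonist, in both repeats and first screen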). The settings on record: Fluo-4 calcium flux, at 10 µM, serotonin added at its EC20 dose; active compounds read high.
Experiment [14] in a line: calcium flux activation in mu-opioid HEK293 cells, confirmation, counter-screen for TRPC4 activator project, cell-based, HEK293 mu-opioid receptor line (AID 449723;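 active means hit in primary screen, with calcium signal over 5 SD above buffer well mean in both duplicates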;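 further: counter screen cells carry the mu-opioid receptor alone and lack TRPC4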). The settings on record: Fluo-4 calcium fluorescence, at 10 µM; active compounds read high.
Experiment [15] can be described thus: calcium flux enhancement in mu-opioid HEK293 cells, confirmation, counter-screen for TRPC4 allosteric potentiator project, cell-based, HEK293 mu-opioid receptor line (AID 449724;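 active means calcium signal rise more than 3 SD above the low-dose agonist control mean, in both duplicate plates and the primary screen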;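 further: HEK293 cells carrying mu-opioid receptor only with no TRPC4 channel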). The settings on record: Fluo-4 calcium flux, at 10 µM, compound added before EC20 DAMGO stimulus; active compounds read high.

For part of these data: Entries with a potency or affinity are not part of this list. Active and inactive are the calls of the source.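 How the source made its calls, unless noted: active means membrane potential signal rise above negative control mean plus 3 SD in both duplicates, also active in the earlier TRPC4 screen; inactive means the rest.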

Turning to `CCCCC(=O)NNC(=S)NC(=O)C(c1ccccc1)c1ccccc1`, the activation is 122% (active) in [1], 42% (active) in experiment [9], 96.7% (active) in experiment [11] and 31.6% (active) in experiment [14]. Moreover, the outcome in experiment [2], in experiment [3], in [4], in experiment [5], in experiment [6] and in experiment [7] was inactive. The compound was classed as inactive in experiment [8], in [10], in experiment [12], in experiment [13] and in [15].

With `O=C(Nc1nnc(-c2cccs2)o1)c1cccc(C(F)(F)F)c1`, the activation in [1] is 151% (active); in experiment [11], 57.6% (active); in experiment [14] it was 29.9% (active). The result in [2], in experiment [3], in [4], in [5], in [6] and in [7] was inactive. Also, the result in experiment [8], in [9], in experiment [10], in [12], in experiment [13] and in [15] was inactive.

As to `Cc1cccc(C(=O)NNC(=S)NC(=O)c2ccccc2)c1`, the activation was 230% (active) in [1], 54.5% (active) in experiment [9], 153% (active) in [11] and 83.3% (active) in experiment [14]. Further, the outcome in [2], in [3], in [4], in experiment [5], in [6] and in experiment [7] was inactive. For the same compound, the result in experiment [8], in experiment [10], in experiment [12], in experiment [13] and in [15] was inactive.

In general, inhibition refers to the relative decrease from the control value, in per cent. Take `COc1ccc(CCN(C)CCN2C(=O)c3ccccc3C2=O)cc1OC`: the activation in experiment [1] was 252% (active); in experiment [2], 103% (active); in experiment [11], 96.5% (active). Moreover, the result in experiment [3], in [4], in experiment [5], in experiment [7], in [8] and in experiment [9] was inactive. Also, the outcome in [10], in [13], in [14] and in [15] was inactive. In addition, the figures for the inhibition in experiment [6] and in experiment [12] were 43% (active) and 1.2% (active), respectively.

As for `Cc1cccc(C(=O)NC(=S)NNC(=O)c2ccccc2Cl)c1`, the activation is 201% (active) in experiment [1], 34% (active) in experiment [9], 138% (active) in experiment [11] and 85.8% (active) in [14]. In addition, the result in experiment [2], in experiment [3], in experiment [4], in experiment [5], in experiment [6] and in experiment [7] was inactive. For the same compound, the outcome in [8], in [10], in experiment [12], in experiment [13] and in [15] was inactive.

Regarding `CN(C)CCCN(C(=O)c1ccc(S(=O)(=O)N(C)C)cc1)c1nc2ccc(F)cc2s1`, the activation in [1] is 59% (active). The outcome in experiment [2], in [3], in experiment [4], in experiment [5], in experiment [7] and in experiment [8] was inactive. Further, the outcome in experiment [9], in experiment [10], in experiment [11], in experiment [12], in experiment [13] and in [14] was inactive. The outcome in [15] was inactive. Moreover, the inhibition in experiment [6] is 37% (active).

Turning to `COc1ccc(C(=O)NC(=S)NNC(=O)c2cccc(C)c2)cc1`, the activation in experiment [1] was 142% (active); in experiment [9] it was 27% (active); in experiment [11], 133% (active); in experiment [14], 40.2% (active). Besides, the result in [2], in [3], in [4], in [5], in experiment [6] and in experiment [7] was inactive. Further, the compound was classed as inactive in experiment [8], in experiment [10], in experiment [12], in experiment [13] and in experiment [15].

Take `OCC1(CC2CCCCO2)CCN(Cc2nc3ccccc3[nH]2)CC1` (stereo not given): the outcome in experiment [1], in experiment [2], in experiment [3], in [4], in experiment [6] and in [7] was inactive. In addition, the call in experiment [8], in [10], in experiment [11], in experiment [12], in experiment [13] and in [14] was inactive. For the same compound, in [15], the result was inactive. The inhibition in [5] was 67% (active). The activation in experiment [9] is 26.5% (active).

In the case of `CCN1/C(=C\c2ccc3ccccc3[n+]2CC)Sc2cc(C)ccc21`, the activation in experiment [1] was 544% (active); in experiment [2] it was 147% (active); in [11], 600% (active); in experiment [14], 672% (active); in [15], 27400% (active). Moreover, the result in [3], in experiment [5], in experiment [6], in [7], in experiment [8] and in experiment [9] was inactive. Besides, the outcome in [10] and in experiment [12] was inactive. Moreover, the potentiation in [4] is 18% (active); in [13], 110% (active).

For `Cc1cccc(C(=O)NNC(=S)NC(=O)c2cccs2)c1`, the results for the activation in experiment [1], in [11] and in experiment [14] were 158% (active), 124% (active) and 36.4% (active), respectively. The result in experiment [2], in experiment [3], in experiment [4], in experiment [5], in [6] and in [7] was inactive. The outcome in experiment [8], in [9], in experiment [10], in experiment [12], in [13] and in [15] was inactive.

Turning to `CN(C)C1(CNC(=O)CC(NC(=O)c2ccccc2Cl)c2ccccc2)CCCCC1` (stereo not given), the result in [1], in [2], in [3], in experiment [4], in experiment [7] and in experiment [8] was inactive. In addition, the result in experiment [10], in experiment [11], in [12], in [13], in experiment [14] and in [15] was inactive. For the same compound, the inhibition was 88% (active) in [5] and 78% (active) in [6]. For the same compound, the activation in [9] was 44.5% (active).

Turning to `CCc1ccc(C(CNc2nc(C(F)(F)F)nc3ccccc23)N(C)C)cc1` (stereo not given), the result in [1], in [2], in experiment [3], in experiment [4], in experiment [5] and in experiment [6] was inactive. Also, the outcome in [7], in experiment [8], in experiment [9], in [10], in experiment [11] and in [12] was inactive. Further, the result in [13], in experiment [14] and in [15] was inactive.

Take `COc1ccc(C(=O)NNC(=S)NC(=O)c2ccccc2)cc1`: the activation in experiment [1] was 130% (active); in experiment [9] it was 32% (active); in experiment [11], 87.5% (active); in experiment [14], 32.5% (active). Also, the result in experiment [2], in experiment [3], in [4], in experiment [5], in experiment [6] and in experiment [7] was inactive. The call in [8], in experiment [10], in experiment [12], in experiment [13] and in experiment [15] was inactive.

On to `COc1cccc(CNCc2ccccn2)c1OC`, for which the result in experiment [1], in experiment [3], in experiment [4], in experiment [5], in experiment [6] and in [7] was inactive. The result in experiment [8], in [10], in experiment [11], in [12], in [13] and in experiment [14] was inactive. In addition, the result in experiment [15] was inactive. Further, the activation in experiment [2] was 56% (active); in experiment [9] it was 40% (active).

Turning to `CCOc1ccccc1N(CC(=O)N1CCOCC1)S(=O)(=O)c1ccccc1`, the activation was 155% (active) in experiment [1], 56.5% (active) in [9], 94% (active) in experiment [11] and 74.4% (active) in [14]. The outcome in experiment [2], in experiment [3], in [4], in experiment [5], in experiment [6] and in experiment [7] was inactive. The compound was classed as inactive in experiment [8], in experiment [10], in [13] and in experiment [15]. The inhibition in experiment [12] is 16% (active).

The record behind these values is PubChem BioAssay.
